In PubChem BioAssay AID1159580 (chemical genetic matrix, 2015):
About 2,000 (36%) of roughly 5,500 compounds were called active. Inconclusive results (about 18%) are left out. Cut-off read from the data, not from the text of the source: active = normalized growth mostly below about 0.91 (no sharp cut-off); inconclusive = no clear call, values can overlap the other calls; inactive = mostly above about 0.92. The list shows a part of the results.

Assay: chemical genetic growth profiling, strain panel (AID 1159580);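 note: tested at 20 µM; growth read once vehicle control cultures reached saturation at 30 °C; 1 = growth at the plate median or of vehicle wells; lower values mean less growth of the strain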
Conditions: S. cerevisiae deletion strains, growth OD
[1] = locus YAL040C, strain CLN3, active compounds read low
[2] = locus YCL061C, strain MRC1 (second series), active compounds read low
[3] = locus YDR363W, strain ESC2, active compounds read low
[4] = locus YER002W, strain NOP16, active compounds read low
[5] = locus YMR263W, strain SAP30, active compounds read low
[6] = locus YMR307W, strain GAS1, active compounds read low
[7] = locus YNL175C, strain NOP13, active compounds read low
[8] = locus YNL197C, strain WHI3, active compounds read low
[9] = locus YNL224C, strain SQS1, active compounds read low
[10] = locus YOR083W, strain WHI5 (second series), active compounds read low

Measured: normalized growth

C[N+]1(C)C2CC(OC(=O)C(CO)c3ccccc3)CC1C1OC12 (configuration not stated)
inactive: locus YAL013W, strain DEP1, active compounds read low 1.03 | [1] 0.975 | [2] 0.995 | [3] 0.985 | [4] 0.997 | locus YGR229C, strain SMI1, active compounds read low 1.05 | [5] 1 | [6] 1.01 | locus YNL128W, strain TEP1, active compounds read low 0.992 | [7] 0.973 | [8] 0.982 | [9] 0.988 | locus YNL322C, strain KRE1, active compounds read low 1 | [10] 0.978 | locus YPL055C, strain LGE1, active compounds read low 1.02 | locus YPL241C, strain CIN2, active compounds read low 0.993

C[N+]1(C)C2CC(OC(=O)[C@H](CO)c3ccccc3)CC1C1OC12 (some centres not stated)
inactive: [1] 0.999 | [2] 1 | [3] 0.998 | [4] 0.981 | [5] 0.998 | [6] 0.946 | locus YNL153C, strain GIM3, active compounds read low 0.99 | [7] 0.996 | [8] 0.988 | [9] 0.994 | [10] 0.991
